# Results reported in article PMC7862700, “An all-to-all approach to the identification of sequence-specific readers for epigenetic DNA modifications on cytosine”.
# Columns and labels:
# Assay in all cases: DAPPL (digital affinity profiling via proximity ligation, sequencing); 10 mM Tris-HCl pH 7.5, 50 mM NaCl, 1 mM DTT, 4% glycerol, room temperature, 30 min; GST-TFs on glutathione beads, 16-mer random dsDNA library, 0.1% formaldehyde crosslink after washing; high values mean tight binding
# [1] = target: T1, FLI1 (Homo sapiens, UniProt Q01543 1-452); settings: protein: recombinant; tags: N-terminal GST; dsDNA, one strand shown
# T1 sequence: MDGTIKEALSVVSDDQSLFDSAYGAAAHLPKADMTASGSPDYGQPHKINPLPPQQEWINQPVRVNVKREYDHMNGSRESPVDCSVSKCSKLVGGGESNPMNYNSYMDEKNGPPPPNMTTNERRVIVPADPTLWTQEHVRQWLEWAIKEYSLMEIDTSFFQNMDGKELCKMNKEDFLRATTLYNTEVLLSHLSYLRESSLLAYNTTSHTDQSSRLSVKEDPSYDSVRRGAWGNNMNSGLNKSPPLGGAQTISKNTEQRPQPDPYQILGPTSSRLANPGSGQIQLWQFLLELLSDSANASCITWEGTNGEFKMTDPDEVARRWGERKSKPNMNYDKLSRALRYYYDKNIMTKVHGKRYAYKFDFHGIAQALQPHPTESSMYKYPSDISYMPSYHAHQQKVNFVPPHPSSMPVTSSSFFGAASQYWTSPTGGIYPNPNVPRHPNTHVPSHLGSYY
# Summary of the method: (§1)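 Binding signal is defined as a hexamer's read frequency for one factor over its frequency for the tag-only sample. To obtain reads, GST-fused human transcription factors were expressed in yeast, captured on glutathione beads, barcoded with DNA and pooled with that sample. Pools met 200 nmole of a 16-mer random double-stranded DNA library in Tris/NaCl/DTT/glycerol buffer for 30 min at room temperature before washing, 0.1% formaldehyde crosslinking, proximity ligation (BsaI/T4 ligase, 1 h, 37 °C), PCR and Illumina NextSeq500 sequencing.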
# [2] = target: T2, ELK1 (Homo sapiens, UniProt P19419 1-428); settings: protein: recombinant; tags: N-terminal GST; dsDNA, one strand shown
# T2 sequence: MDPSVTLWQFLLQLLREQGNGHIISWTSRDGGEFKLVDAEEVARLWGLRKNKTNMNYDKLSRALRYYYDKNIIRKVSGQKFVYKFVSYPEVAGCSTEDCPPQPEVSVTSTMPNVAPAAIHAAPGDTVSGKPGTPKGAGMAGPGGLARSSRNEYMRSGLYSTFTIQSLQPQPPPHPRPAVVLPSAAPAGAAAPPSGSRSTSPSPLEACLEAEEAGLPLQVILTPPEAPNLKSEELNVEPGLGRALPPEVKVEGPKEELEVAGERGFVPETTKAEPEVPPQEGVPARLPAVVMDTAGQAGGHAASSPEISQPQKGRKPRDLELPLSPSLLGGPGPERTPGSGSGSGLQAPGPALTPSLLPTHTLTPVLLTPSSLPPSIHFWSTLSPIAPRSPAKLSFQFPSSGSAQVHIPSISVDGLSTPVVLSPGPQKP
# Summary of the method: as §1
# [3] = target: ELF1 (Homo sapiens, UniProt P32519 1-619); settings: protein: recombinant; tags: N-terminal GST; dsDNA, one strand shown
# Chain of ELF1 (P32519 whole entry): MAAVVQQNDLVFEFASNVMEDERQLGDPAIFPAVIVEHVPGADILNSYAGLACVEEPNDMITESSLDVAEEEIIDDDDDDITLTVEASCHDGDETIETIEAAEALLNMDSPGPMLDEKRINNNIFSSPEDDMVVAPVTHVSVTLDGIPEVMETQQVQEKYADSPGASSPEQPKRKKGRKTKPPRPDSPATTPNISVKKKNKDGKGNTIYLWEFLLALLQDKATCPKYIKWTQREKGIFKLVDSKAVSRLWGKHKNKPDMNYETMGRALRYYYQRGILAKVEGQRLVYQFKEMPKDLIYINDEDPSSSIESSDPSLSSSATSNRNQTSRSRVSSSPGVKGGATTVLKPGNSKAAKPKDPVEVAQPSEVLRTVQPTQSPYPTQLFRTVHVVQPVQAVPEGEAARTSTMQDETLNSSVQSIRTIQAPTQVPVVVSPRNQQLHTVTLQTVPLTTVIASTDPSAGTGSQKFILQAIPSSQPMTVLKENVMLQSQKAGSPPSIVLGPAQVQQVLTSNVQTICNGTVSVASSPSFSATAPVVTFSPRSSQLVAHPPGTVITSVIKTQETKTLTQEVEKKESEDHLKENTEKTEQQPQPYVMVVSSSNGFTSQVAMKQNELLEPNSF
# Summary of the method: as §1
# [4] = target: T3, EHF (Homo sapiens, UniProt Q9NZC4 1-300); settings: protein: recombinant; tags: N-terminal GST; dsDNA, one strand shown
# T3 sequence: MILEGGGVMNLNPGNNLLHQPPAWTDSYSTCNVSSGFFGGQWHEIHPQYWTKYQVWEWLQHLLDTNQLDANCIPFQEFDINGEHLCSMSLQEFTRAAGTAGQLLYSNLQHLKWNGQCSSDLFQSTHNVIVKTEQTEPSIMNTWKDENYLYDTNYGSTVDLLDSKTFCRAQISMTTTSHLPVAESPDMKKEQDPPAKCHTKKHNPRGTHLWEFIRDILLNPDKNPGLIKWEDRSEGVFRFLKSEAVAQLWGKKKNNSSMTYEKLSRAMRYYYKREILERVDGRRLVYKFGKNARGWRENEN
# Summary of the method: as §1
# [5] = target: SPI1 (Homo sapiens, UniProt P17947 1-270); settings: protein: recombinant; tags: N-terminal GST; dsDNA, one strand shown
# Summary of the method: as §1
# [6] = target: T4, FEV (Homo sapiens, UniProt Q99581 1-238); settings: protein: recombinant; tags: N-terminal GST; dsDNA, one strand shown
# T4 sequence: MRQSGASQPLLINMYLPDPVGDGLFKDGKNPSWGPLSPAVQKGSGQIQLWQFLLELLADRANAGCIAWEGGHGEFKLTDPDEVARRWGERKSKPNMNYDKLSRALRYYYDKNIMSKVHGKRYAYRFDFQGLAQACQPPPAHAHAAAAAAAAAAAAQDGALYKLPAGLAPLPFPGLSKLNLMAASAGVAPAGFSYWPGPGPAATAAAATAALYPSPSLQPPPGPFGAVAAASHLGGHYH
# Summary of the method: as §1
# [7] = target: ETV5 (Homo sapiens, UniProt P41161 1-510); settings: protein: recombinant; tags: N-terminal GST; dsDNA, one strand shown
# Chain of ETV5 (P41161 whole entry): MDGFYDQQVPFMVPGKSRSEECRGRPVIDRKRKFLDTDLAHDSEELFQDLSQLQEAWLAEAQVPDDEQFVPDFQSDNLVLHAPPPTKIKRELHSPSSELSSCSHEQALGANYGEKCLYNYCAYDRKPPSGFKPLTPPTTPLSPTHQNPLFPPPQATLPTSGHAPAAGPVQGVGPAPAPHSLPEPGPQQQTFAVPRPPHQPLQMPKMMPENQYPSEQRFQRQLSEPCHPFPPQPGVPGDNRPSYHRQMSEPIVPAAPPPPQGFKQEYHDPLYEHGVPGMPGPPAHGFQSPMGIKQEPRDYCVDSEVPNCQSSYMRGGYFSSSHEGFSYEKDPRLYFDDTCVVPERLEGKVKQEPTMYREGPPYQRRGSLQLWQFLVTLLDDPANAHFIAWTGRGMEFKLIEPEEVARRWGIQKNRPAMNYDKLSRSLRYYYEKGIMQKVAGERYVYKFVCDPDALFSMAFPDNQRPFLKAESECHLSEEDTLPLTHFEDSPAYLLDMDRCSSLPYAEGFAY
# Summary of the method: as §1
# [8] = target: HSF1 (Homo sapiens, UniProt Q00613 1-529); settings: protein: recombinant; tags: N-terminal GST; chain copies: 3; dsDNA, one strand shown
# Chain of HSF1 (Q00613 whole entry): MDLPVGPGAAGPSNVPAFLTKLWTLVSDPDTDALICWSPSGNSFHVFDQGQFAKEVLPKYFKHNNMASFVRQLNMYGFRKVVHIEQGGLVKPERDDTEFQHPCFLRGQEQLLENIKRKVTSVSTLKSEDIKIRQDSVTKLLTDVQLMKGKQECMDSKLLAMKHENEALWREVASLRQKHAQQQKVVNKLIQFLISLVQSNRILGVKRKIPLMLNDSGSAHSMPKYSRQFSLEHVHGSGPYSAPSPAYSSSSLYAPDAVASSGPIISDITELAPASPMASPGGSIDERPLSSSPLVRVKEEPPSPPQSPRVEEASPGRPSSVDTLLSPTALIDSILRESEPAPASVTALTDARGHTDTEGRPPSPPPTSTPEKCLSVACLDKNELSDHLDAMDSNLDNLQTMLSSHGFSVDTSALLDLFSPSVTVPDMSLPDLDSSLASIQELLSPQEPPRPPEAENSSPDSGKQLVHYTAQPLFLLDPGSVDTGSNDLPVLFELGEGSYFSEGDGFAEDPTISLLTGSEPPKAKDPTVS
# Summary of the method: as §1
# [9] = target: T5, SPIC (Homo sapiens, UniProt Q8N5J4 1-248); settings: protein: recombinant; tags: N-terminal GST; dsDNA, one strand shown
# T5 sequence: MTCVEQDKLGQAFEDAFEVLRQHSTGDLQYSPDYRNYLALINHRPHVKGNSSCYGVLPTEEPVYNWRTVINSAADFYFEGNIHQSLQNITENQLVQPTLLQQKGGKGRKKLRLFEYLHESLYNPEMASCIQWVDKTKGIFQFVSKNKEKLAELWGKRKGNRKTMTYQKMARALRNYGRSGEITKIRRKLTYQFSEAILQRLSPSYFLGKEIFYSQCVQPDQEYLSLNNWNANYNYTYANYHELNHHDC
# Summary of the method: as §1
# [10] = target: ELF4 (Homo sapiens, UniProt Q99607 1-663); settings: protein: recombinant; tags: N-terminal GST; dsDNA, one strand shown
# Chain of ELF4 (Q99607 whole entry): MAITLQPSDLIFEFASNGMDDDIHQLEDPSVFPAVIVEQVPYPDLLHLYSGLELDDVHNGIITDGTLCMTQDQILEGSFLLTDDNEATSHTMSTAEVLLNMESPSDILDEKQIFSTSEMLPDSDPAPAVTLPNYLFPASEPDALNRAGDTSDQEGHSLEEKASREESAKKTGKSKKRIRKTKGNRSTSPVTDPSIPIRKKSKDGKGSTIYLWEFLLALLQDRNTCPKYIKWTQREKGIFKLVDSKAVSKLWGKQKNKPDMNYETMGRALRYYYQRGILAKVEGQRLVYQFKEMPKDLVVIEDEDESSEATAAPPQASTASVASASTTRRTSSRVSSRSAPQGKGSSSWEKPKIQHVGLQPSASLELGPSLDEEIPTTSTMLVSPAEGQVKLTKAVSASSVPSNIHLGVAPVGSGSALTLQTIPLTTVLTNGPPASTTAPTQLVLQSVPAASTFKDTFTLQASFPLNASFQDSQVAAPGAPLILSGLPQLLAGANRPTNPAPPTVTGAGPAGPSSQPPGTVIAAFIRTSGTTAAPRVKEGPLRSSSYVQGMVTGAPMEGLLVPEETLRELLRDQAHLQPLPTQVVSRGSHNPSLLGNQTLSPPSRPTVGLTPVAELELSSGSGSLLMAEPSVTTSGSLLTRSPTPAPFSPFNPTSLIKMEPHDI
# Summary of the method: as §1
# [11] = target: T6, ELK4 (Homo sapiens, UniProt P28324-2 1-405); settings: protein: recombinant; tags: N-terminal GST; dsDNA, one strand shown
# T6 sequence: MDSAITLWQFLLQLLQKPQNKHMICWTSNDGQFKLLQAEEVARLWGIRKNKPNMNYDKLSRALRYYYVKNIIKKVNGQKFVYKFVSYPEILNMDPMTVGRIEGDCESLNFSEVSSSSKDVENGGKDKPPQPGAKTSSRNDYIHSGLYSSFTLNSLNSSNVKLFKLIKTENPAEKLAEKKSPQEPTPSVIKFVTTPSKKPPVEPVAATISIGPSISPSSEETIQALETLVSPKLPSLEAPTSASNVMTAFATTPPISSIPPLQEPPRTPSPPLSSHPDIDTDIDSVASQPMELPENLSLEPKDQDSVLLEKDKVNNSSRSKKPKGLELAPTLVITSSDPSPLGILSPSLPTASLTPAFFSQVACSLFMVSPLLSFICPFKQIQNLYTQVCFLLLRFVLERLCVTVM
# Summary of the method: as §1
# [12] = target: T7, ETV2 (Homo sapiens, UniProt O00321 1-342); settings: protein: recombinant; tags: N-terminal GST; dsDNA, one strand shown
# T7 sequence: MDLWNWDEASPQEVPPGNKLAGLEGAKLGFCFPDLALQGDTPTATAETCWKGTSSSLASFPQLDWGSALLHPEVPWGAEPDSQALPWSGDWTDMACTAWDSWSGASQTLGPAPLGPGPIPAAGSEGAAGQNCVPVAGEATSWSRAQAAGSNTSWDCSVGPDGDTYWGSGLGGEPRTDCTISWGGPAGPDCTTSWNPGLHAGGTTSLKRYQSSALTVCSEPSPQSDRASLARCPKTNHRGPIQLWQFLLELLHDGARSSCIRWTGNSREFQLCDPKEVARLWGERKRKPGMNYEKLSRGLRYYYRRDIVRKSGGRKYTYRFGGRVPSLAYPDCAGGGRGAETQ
# Summary of the method: as §1
# [13] = target: T8, ELF3 (Homo sapiens, UniProt P78545 1-371); settings: protein: recombinant; tags: N-terminal GST; dsDNA, one strand shown
# T8 sequence: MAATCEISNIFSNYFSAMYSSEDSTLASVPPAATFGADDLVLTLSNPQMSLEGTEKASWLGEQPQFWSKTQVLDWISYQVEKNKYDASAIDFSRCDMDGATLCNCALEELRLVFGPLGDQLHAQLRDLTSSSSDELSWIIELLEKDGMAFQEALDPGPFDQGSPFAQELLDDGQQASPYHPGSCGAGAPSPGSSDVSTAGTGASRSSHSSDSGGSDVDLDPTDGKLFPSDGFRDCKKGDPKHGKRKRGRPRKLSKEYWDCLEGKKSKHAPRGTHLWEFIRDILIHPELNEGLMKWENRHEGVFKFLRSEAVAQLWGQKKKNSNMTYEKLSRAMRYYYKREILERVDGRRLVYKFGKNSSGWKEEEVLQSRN
# Summary of the method: as §1
# [14] = target: ETV1 (Homo sapiens, UniProt P50549 1-477); settings: protein: recombinant; tags: N-terminal GST; dsDNA, one strand shown
# Chain of ETV1 (P50549 whole entry): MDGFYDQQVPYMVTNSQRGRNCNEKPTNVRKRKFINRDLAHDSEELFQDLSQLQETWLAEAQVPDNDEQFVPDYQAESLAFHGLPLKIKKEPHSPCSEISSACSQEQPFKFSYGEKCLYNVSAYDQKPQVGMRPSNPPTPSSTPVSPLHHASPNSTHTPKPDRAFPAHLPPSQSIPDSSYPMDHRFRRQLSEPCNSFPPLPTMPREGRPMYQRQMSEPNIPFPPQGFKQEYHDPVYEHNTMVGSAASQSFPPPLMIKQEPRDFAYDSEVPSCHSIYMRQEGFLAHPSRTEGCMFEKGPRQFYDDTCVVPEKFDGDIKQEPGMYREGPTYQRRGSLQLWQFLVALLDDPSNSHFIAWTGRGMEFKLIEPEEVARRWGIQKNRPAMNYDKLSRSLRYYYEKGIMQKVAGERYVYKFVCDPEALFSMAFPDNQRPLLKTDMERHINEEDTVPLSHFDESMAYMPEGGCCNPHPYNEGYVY
# Summary of the method: as §1
sequence,measurement,setting,value
TGAAAA,binding signal,[1],"1.06 fold enrichment (6-mer frequency, TF over GST control)"
same,binding signal,[2],"1.03 fold enrichment (6-mer frequency, TF over GST control)"
same,binding signal,[3],"1.04 fold enrichment (6-mer frequency, TF over GST control)"
same,binding signal,[4],"1.08 fold enrichment (6-mer frequency, TF over GST control)"
same,binding signal,[5],"1.23 fold enrichment (6-mer frequency, TF over GST control)"
same,binding signal,[6],"1.06 fold enrichment (6-mer frequency, TF over GST control)"
same,binding signal,[7],"1.02 fold enrichment (6-mer frequency, TF over GST control)"
same,binding signal,[8],"1.14 fold enrichment (6-mer frequency, TF over GST control)"
same,binding signal,[9],"1.11 fold enrichment (6-mer frequency, TF over GST control)"
same,binding signal,[10],"1.11 fold enrichment (6-mer frequency, TF over GST control)"
same,binding signal,[11],"1.08 fold enrichment (6-mer frequency, TF over GST control)"
same,binding signal,[12],"1.08 fold enrichment (6-mer frequency, TF over GST control)"
same,binding signal,[13],"1.08 fold enrichment (6-mer frequency, TF over GST control)"
same,binding signal,[14],"1.01 fold enrichment (6-mer frequency, TF over GST control)"
